Lamin A splicing = qHTS Assay for Modulators of Lamin A Splicing; Potency, µM (highest dose often 46.1 µM), for inactives: at the top dose ratio change, negative = inhibition, most hits filed as inhibitors; 0.01% of 200,000 active; HeLa LMNA splicing GFP/RFP minigene ratio, 48 h; active means well fitted inhibition curve with a large enough effect in the signal ratio, with a control signal flat, not every such curve was filed as active; inconclusive means small, poorly fitted or top-dose-only effect, or effect the other way, or a change in a side signal; the % refers to the signal ratio; further: on the % scale 0 is the no-effect control and ±100 the full control effect
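Read-out is the ratio of GFP to DsRed2 object intensity, acquired by 488 nm laser-scanning cytometry on HeLa lamin A-EGFP minigene reporter cells. Compound incubation 48 hrs at 37 °C in Opti-MEM with 2% FBS; DMSO 0.5% final.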
ALDH1A1 inh = qHTS Assay for Inhibitors of Aldehyde Dehydrogenase 1 (ALDH1A1); Aldehyde dehydrogenase 1A1 (Homo sapiens), P00352; Purified ALDH1A1, NADH fluorescence, propionaldehyde substrate; Potency, µM (doses to about 75.3 µM), inactives show top-dose activity, negative = inhibition, actives largely listed as inhibitors; 7.3% of 220,000 active;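 further: plate controls were no enzyme wells and a reference inhibitor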
Target sequence (P00352 whole entry, looked up): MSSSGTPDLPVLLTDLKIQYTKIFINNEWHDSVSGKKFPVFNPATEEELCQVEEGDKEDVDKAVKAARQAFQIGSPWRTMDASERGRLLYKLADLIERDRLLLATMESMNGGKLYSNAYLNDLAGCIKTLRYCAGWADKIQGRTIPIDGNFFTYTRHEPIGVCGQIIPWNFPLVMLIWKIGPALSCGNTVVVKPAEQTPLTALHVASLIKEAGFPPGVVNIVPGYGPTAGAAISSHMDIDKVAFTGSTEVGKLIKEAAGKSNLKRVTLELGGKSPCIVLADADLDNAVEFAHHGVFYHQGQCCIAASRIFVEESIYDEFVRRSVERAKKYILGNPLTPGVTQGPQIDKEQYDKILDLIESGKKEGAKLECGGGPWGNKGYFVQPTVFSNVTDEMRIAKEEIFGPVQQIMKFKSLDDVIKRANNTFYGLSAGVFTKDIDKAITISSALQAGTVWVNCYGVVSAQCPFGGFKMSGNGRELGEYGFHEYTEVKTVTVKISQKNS
HTT ATP protect = qHTS Multiplex Assay to Identify Dual Action Probes in a Cell Model of Huntington: Cytoprotection (ATP). PC12 HTT-Q103 induced, cytoprotection, ATP luminescence, 40 h. Potency, µM (doses to about 56.4 µM), for the others: cytoprotection (ATP increase), hits mostly activators. 0.14% of 230,000 active. AID 1471, 2008; active means well fitted curve in the direction sought with a large enough effect; inconclusive means small, poorly fitted or top-dose-only effect, or another doubt; inactive means no such curve, though single readings can be large; an effect the other way counts as inactive or inconclusive; further: % of control where 0% means no effect; nearly all actives have a fitted effect of over 45% in size
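Compounds added alongside 100 nM tebufenozide, which induces toxic Q103 huntingtin exon 1-GFP in stable PC12 cells; surviving cells quantified by luminescent ATP measurement. Medium: phenol red-free DMEM, 5% equine and 5% calf serum.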
HPGD inh = qHTS Assay for Inhibitors of HPGD (15-Hydroxyprostaglandin Dehydrogenase) | 15-hydroxyprostaglandin dehydrogenase [NAD(+)] (Homo sapiens), P15428 | purified HPGD, NADH fluorescence kinetic, PGE2 substrate | Potency, µM, for the others: at the top dose activity change, negative = inhibition, hits mostly inhibitors | 4.3% of 150,000 active | AID 894, 2007; further: on the % scale 0 is the no-effect control and ±100 the full control effect
Target sequence (P15428 whole entry, looked up): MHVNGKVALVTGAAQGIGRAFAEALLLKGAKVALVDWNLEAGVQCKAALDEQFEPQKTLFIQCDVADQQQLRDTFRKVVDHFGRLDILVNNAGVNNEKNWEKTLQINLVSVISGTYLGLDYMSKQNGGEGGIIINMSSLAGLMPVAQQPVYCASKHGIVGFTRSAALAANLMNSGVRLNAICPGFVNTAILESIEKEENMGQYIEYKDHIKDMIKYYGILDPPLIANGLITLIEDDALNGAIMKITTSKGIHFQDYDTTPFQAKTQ
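20 nM HPGD preincubated 15 min at room temperature with compound in 50 mM Tris-HCl pH 8, 0.01% Tween 20. Started with 1 mM NAD+ and 30 uM prostaglandin E2; NADH fluorescence (360/450 nm) read 5 times over 30-s intervals, last minus first.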
HttQ103 aggreg = qHTS Multiplex Assay to Identify Dual Action Probes in a Cell Model of Huntington: Aggregate Formation (GFP) | 1.1% of 220,000 active | PC12 HttQ103-GFP aggregates, Acumen cytometry, 40 h | Potency, µM (series often up to 46.1 µM), for the others: at the highest dose activity change, negative = inhibition, actives largely listed as inhibitors; active means well fitted curve in the direction sought with a large enough effect; inconclusive means small, poorly fitted or top-dose-only effect, or another doubt; inactive means no such curve, though single readings can be large; an effect the other way counts as inactive or inconclusive; further: on the % scale 0 is the no-effect control and ±100 the full control effect; nearly all actives have a fitted effect of over 60% in size
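Inducible Q103 Huntingtin exon 1–GFP PC12 line, 1500 cells/well in phenol red free DMEM with 5% equine and 5% calf serum. Tebufenozide 100 nM induced expression; compounds titrated; aggregates quantified by cytometry.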
The depositor's hits bear a star; ? = inconclusive; / = no result given; [ ] = dose if it differs, or a comment. Rows were chosen to be rich in hits. Some 8.8% of all compounds tested hit in one or more screens of this group. Unless noted, the call rests on the fitted dose curve; in most records, active means well fitted inhibition curve with a large enough effect (not every such curve was filed as active); inconclusive means small, poorly fitted or top-dose-only effect, or another doubt; inactive means no such curve, though single readings can be large or run the other way. Potency means the concentration at half of the fitted maximal effect.

SMILES	Lamin A splicing	ALDH1A1 inh	HTT ATP protect	HPGD inh	HttQ103 aggreg
O=C(CN1C(=O)CSc2ccc(S(=O)(=O)N3CCCCC3)cc21)NCc1ccc(F)cc1Cl	-6%[46 µM]	/	/	/	/
COc1ccc2c(c1)[N+](=O)C(/C(C)=N/NC(N)=S)=C(C)[N+]2=O	/	3.2µM*	/	-19%	/
O=C(CSc1ccc(-c2ccccc2)nn1)N1CCCCC1	-11%[9.22 µM]	-3%	-34%	/	-19%
O=C(NC1CSC/C1=N\O)c1ccccc1 (stereo unspecified)	5%	22µM*	-7%	-11%	17%
O=C(NC1=C(NC2CCS(=O)(=O)C2)C(=O)c2ccccc2C1=O)c1ccccc1 (stereo unspecified)	/	20µM*	11%	/	-9%
CCN1CCCc2cc(CN(CCN3CCOCC3)C(=S)Nc3ccccc3C)ccc21	?	22µM*	-54%	/	-2%
CCCCc1ccc(NC(=O)CSc2nc(=O)[nH]c3c2CCCC3)cc1	21%[46 µM]	/	/	/	/
CC(OC(=O)C1CC1)C(=O)Nc1ccc([N+](=O)[O-])cc1Cl (stereo unspecified)	/	7%	3.5µM*	/	-5%
O=C(NCCO)C(=O)Nc1c2c(nn1-c1ccc(F)cc1)CSC2	16%[46 µM]	/	/	/	/
O=C(COC(=O)C1CC(=O)N(Cc2ccccc2)C1)Nc1ccccc1F (stereo unspecified)	4%[46 µM]	-10%	11%[10 µM]	/	9%
COc1ccc(N(CC(=O)Nc2ccc3c(c2)OCO3)S(=O)(=O)c2ccccc2)cc1	/	-3%	/	/	/
COC(=O)c1sccc1NC(=S)N1CCC(C)CC1	0%	20µM*	-12%	-6%	-8%
COc1cccc2c1C(CO)N1C(C#N)C3CC(C(=O)O)C(C1C2)N3C (stereo unspecified)	/	/	-55%[10 µM]	/	1.1µM*
CCn1c(SCC(=O)c2ccc(O)c(O)c2)nnc1-c1ccc(C)cc1	?	0%	-20%	-15%	-17%
Cc1ccc(-n2ncc3c(NCCC4=CCCCC4)ncnc32)cc1C	-26%[46 µM]	/	/	/	/
CC(=O)N1C=Cc2c(c(C)c3c([nH]c4ccccc43)c2C)C1	/	/	-77%[10 µM]	/	-33%[9.22 µM]
Fc1cccc(/C=C2\CCCC3=C2NC(=S)NC3c2cccc(F)c2)c1 (stereo unspecified)	/	0.79µM*	15%[10 µM]	/	8%[9.22 µM]
O=S(=O)(CCOc1ccccc1)N1CCOCC1	-1%	20µM*	/	6%	-3%
C/C(=N\NC(=O)c1ccccc1)c1cccc(Br)c1	1%[46 µM]	12%	-58%	/	-4%
COc1ccc(OCC(=O)Nc2ccc(N3CCOCC3)cc2)cc1	-2%	-6%	-6%	-8%	8%
O=C(NCc1ccco1)c1ccc2c(=O)n(CC3CCCO3)c(=S)[nH]c2c1 (stereo unspecified)	0%	3.2µM*	-5%[1.9 µM]	-13%	0%
CCn1c(SCc2ccc(C)cc2)nnc1-c1cnccn1	8%	-3%	-11%[0.074 µM]	-15%	6%
CCOC(=O)C1CCN(Cc2cn3c(-c4ccc(OC)cc4)nnc3s2)CC1	-6%[46 µM]	/	/	/	/
CCN1C(C)=C(C(=O)OC)C(c2ccccc2)N2C(=O)[C@@]3(C(=O)OC)O[C@@]12C1C(=O)N(C)C(=O)C13 (stereo partly specified)	/	12%[13.5 µM]	-5%[10 µM]	/	/
CC1=Nn2c(nnc2-c2ccco2)SC1	5%	18µM*	4%	32µM*	22%
SMILES	Lamin A splicing	ALDH1A1 inh	HTT ATP protect	HPGD inh	HttQ103 aggreg
CCc1cccc(NS(=O)(=O)c2cc(-c3cnc(C)o3)ccc2OC)c1	-26%[46 µM]	/	/	/	/
O=C(NCCc1ccccn1)C(F)(F)C(F)(F)C(F)(F)C(F)(F)C(F)(F)C(F)F	-8%	-9%	20%[10 µM]	-18%	-22%
Cc1coc(C)c1C(=O)CC1(O)C(=O)N(Cc2ccccc2)c2ccccc21 (stereo unspecified)	5%	4.5µM*	0%	-27%	-3%
Cn1cccc1/C=N/N1CCN(c2ccccc2)CC1	4%[46 µM]	14µM*	4%[10 µM]	/	-3%
Cc1cn2c(=O)c3ccccc3nc2n2c(=O)c3ccccc3nc12	/	8%	?	-10%	/
COC(=O)c1sccc1NC(=O)CSc1nnnn1-c1ccccc1F	?	14µM*	-9%[0.074 µM]	-16%	-8%
CCOc1ccc(N=CC2=C(O)CC(C)(C)CC2=O)cc1	-9%	14µM*	-5%	-7%	-2%
COc1cc(NC(=S)N(C)C)c(OC)cc1Cl	/	/	22%[10 µM]	/	-7%[9.22 µM]
Cc1ccc(C(=O)CN2C(=O)c3ccccc3S2(=O)=O)cc1	/	-6%	-60%[10 µM]	/	2%[9.22 µM]
Cc1cnc(C(=O)N2CCN(S(=O)(=O)c3ccc4ccccc4c3)CC2)cn1	0%	13µM*	-4%	-17%	13%
Nc1n[nH]c(C2CCCCC2)n1	/	1%	-1%[10 µM]	/	12%[9.22 µM]
Cc1cccc(-c2n[nH]c(=S)n2/N=C/c2ccco2)c1	/	/	19%[10 µM]	/	-4%[9.22 µM]
Cc1ccccc1NC(=O)Nc1ccc(C(F)(F)F)cc1	/	3%	-49%	/	11µM*
COc1ccc(C)cc1NC(=S)N1CCN(c2ccccn2)CC1	?	?	9%[10 µM]	-19%	-18%
CS(=O)(=O)N1CCC(C(=O)N2CCN(Cc3ccccc3)CC2)CC1	/	?	6%	/	-12%
CCOC(=O)c1cc(C(C)(C)C)nc(SC)c1C#N	/	-1%	-15%[10 µM]	/	-6%[9.22 µM]
COc1ccc2c(c1)C(=O)[C@H](OC(=O)N[C@H](C)C1CCCCC1)[C@@H](c1ccc(OC)c(Br)c1)O2	/	-9%	-82%	-3%	/
NC(=S)NNC(=S)Nc1ccccc1	?	22µM*	/	/	/
Cc1nc(N2CCOCC2)c2c(C(=O)N3CCN(c4ccccc4F)CC3)c(C)oc2n1	7%[46 µM]	/	/	/	/
CCN(CC)S(=O)(=O)c1ccc2c(c1)nc(CN(C)C(=O)Nc1ccc(F)cc1)n2C	10%[46 µM]	/	/	/	/
COC(=O)c1cc(=O)n(Cc2ccco2)c(=Nc2ccc(F)cc2)s1	/	11µM*	10%[10 µM]	/	-8%[9.22 µM]
CCOC(=O)CSc1ccc(C(=O)Nc2ccc(OC)cc2)cn1	-6%[46 µM]	7%	19%[10 µM]	/	16%
CCCCN(C(=O)CSc1nncn1-c1ccccc1OC)c1c(N)n(Cc2ccccc2)c(=O)[nH]c1=O	-7%[46 µM]	2.2µM*	-1%	/	17%
Cc1ccc(C(=O)CCC(=O)N2CCN(C(=O)c3ccco3)CC2)cc1	4%[46 µM]	22µM*	-10%	/	1%
CCOc1ccc2nc(SC3CC(=O)N(c4ccc(C)cc4)C3=O)sc2c1 (stereo unspecified)	1%	2.2µM*	-95%[10 µM]	-6%	?
